This note sets out measurements from PubChem BioAssay.

The structures appear in SMILES notation. Active and inactive are the calls of the source.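 How the source made its calls, unless noted: active means inhibition at or above 50% at 10 µM; inactive means inhibition below 50%.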

Assay [1] in a line: inhibitors of TNFa-induced NFkB p65 translocation, primary screen, imaging, HUVEC, MLSMR starter and 10KST1 sets (AID 438;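 active means inhibition above 20% together with a positive visual image hit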;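 further: compound added about 3h40 before a 20 min TNFalpha stimulation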;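 on inhibition: signal is the nuclear over cytoplasmic p65 intensity ratio per well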). The following applies: HUVEC TNFa-induced p65 nuclear translocation; cell count: measured here: nuclei count (cytotoxicity indicator), at 2.08 µM; inhibition: at 2 µM, stronger effect = higher value, 0% TNFa-plus-vehicle, 100% no-TNFa wells.
The nature of assay [2]: inhibitors of mutant huntingtin aggregation, primary screen, imaging, exon1htt(103Q)mCFP cells, high-content imaging (AID 483;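 active means visual image review flags a hit and inhibition of aggregation exceeds 20%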;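 further: compound exposure lasted 3 days before fixation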;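 on nuclei count: percent of the per-plate median nuclei count of sample wells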). The conditions noted are these: exon1htt(103Q)mCFP cell line, aggregate imaging, at 2 µM; inhibition of aggregation: stronger effect = higher value; nuclei count: measured here: cell count, toxicity.
Assay [3] in a line: inhibitors of E-selectin induction by TNFa, primary screen, imaging, HUVEC, immunofluorescence, MLSMR starter and 10KST1 sets (AID 487;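 active means visually confirmed hit in the image check and inhibition above 20%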;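 on inhibition: signal is fraction of cell area covered by stained E-selectin grains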;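 on nuclei count: 100% = median nuclei count of all wells on the same plate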). The following applies: HUVEC TNFalpha-induced E-selectin immunofluorescence imaging, at 2 µM; inhibition: stronger effect = higher value; nuclei count: measured here: cell number, toxicity.
Assay [4] addresses Voltage-gated potassium channel subunit beta-2 (Rattus norvegicus) (UniProt P62483). Kind of assay: KvBeta enzyme negative modulators, primary screen, biochemical, NADPH fluorescence (AID 622;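 active means fluorescence slope higher than the sample average by over 3 SD, cut at about -0.22 in these data, passing the limit was not always enough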;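 further: slope of raw intensity against log time taken from 70 to 1610 s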). The conditions noted are these: recombinant KvBeta, 4-cyanobenzaldehyde reduction, at 10 µM, stronger effect = higher value.
Assay [5] shares this target. Kind of assay: KvBeta positive modulators, primary screen, biochemical, NADPH fluorescence (AID 623;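 active means NADPH fluorescence slope more negative than the mean of all samples by about 3 SD, 99.7% confidence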;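 further: fluorescence intensity change per second fitted from 20 to 320 s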). The conditions noted are these: Recombinant KvBeta, NADPH fluorescence decrease slope, 10 min; at 10 µM; stronger effect = lower value.
Assay [6] has as its target Alpha-2C adrenergic receptor (Homo sapiens) (UniProt P18825). Kind of assay: modulators of alpha2C/GIRK thallium flux, primary screen, cell-based, HEK293 alpha2C/GIRK1/2 (AID 624;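 active means fluorescence slope after compound addition differing from the mean of all screened samples at 99.7% confidence, in either direction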;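 further: slope of fluorescence ratio to pre-addition baseline per second over 15 to 24 s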). The conditions noted are these: thallium flux BTC fluorescence, at 10 µM, actives lie on both sides.
The nature of assay [7]: inhibitors of Sendai virus-induced IRF3 signaling, primary screen, TLR/RLR signaling modifier project, cell-based, Sendai virus stimulus, luciferase, 10K MLSCN set (AID 602276).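 Further: firefly luciferase from ISG56 promoter only with Renilla not read in this screen; 0% = Sendai virus plus DMSO and 100% = medium plus DMSO without virus.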 The following applies: HEK293 RL24 IRF3 luciferase reporter, at 10 µM, stronger effect = higher value.
Assay [8] is described as follows: inhibitors of poly I:C-induced TLR3 signaling, primary screen, cell-based, poly I:C stimulus, luciferase, 10K MLSCN set (AID 602277;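 active means inhibition of the reporter signal at or above 50%; inactive means inhibition below 50%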). The following applies: HEK293-TLR3 RL24 IRF3 luciferase reporter, at 10 µM, stronger effect = higher value.

Voltage-gated potassium channel subunit beta-2 (Rattus norvegicus), sequence (P62483 whole entry, looked up): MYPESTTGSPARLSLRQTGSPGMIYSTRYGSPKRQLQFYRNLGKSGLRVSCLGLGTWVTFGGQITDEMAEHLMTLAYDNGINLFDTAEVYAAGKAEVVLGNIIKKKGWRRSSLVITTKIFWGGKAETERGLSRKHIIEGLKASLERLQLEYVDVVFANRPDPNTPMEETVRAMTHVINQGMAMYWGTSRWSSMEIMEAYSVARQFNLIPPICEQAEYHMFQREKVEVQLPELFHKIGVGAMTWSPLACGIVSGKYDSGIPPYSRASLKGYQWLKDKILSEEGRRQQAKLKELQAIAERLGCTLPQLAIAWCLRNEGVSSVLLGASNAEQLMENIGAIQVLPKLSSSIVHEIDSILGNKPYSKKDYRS
Alpha-2C adrenergic receptor (Homo sapiens), sequence (P18825 whole entry, looked up): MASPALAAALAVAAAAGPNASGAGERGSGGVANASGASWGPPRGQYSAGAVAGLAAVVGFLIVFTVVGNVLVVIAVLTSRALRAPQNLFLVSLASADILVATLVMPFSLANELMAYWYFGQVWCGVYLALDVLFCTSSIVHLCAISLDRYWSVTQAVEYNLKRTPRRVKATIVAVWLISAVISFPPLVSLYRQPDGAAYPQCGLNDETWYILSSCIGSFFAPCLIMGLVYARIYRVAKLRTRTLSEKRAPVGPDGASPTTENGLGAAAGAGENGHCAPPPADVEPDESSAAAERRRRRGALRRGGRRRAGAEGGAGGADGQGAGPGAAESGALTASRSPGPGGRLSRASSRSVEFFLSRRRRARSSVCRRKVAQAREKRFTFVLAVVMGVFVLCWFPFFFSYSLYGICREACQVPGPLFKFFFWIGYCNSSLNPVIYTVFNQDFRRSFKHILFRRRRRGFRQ

Take `COc1ccccc1N(CC(=O)Nc1cccnc1)S(C)(=O)=O`: the cell count in assay [1] was found to be 623. In addition, the inhibition was 9.2% (inactive) in assay [1], 58.2% (inactive) in assay [3], 7.85% (inactive) in assay [7] and 17.6% (inactive) in assay [8]. Besides, in assay [2], the inhibition of aggregation is 20.5% (inactive). For the same compound, the nuclei count in assay [2] stood at 92.6%; in assay [3], 34.6%. Further, the fluorescence slope in assay [4] was -0.408 (inactive). Also, the NADPH fluorescence slope in assay [5] is -6.4e-05 (inactive). Further, in assay [6], the slope is 0.00671 (inactive).
On to `CCOC(=O)c1[nH]c(CSc2nnc(-c3ccncc3)n2CCOC)c(C(=O)OCC)c1C`, for which, in assay [1], the cell count came to 368. The inhibition in assay [1] was 1.1% (inactive); in assay [3], -89.1% (inactive); in assay [7] it was 8.8% (inactive); in assay [8] it was 11.1% (inactive). Further, the inhibition of aggregation in assay [2] was -5.7% (inactive). The results for the nuclei count in assay [2] and in assay [3] were 107% and 127%, respectively. The fluorescence slope in assay [4] is -0.486 (inactive). Besides, the NADPH fluorescence slope in assay [5] was 1.9e-05 (inactive). Moreover, the slope in assay [6] was 0.00635 (inactive).
As to `O=C1c2ccccc2C(=O)N1CCC(=O)N1CCc2ccccc21`, the cell count in assay [1] was found to be 359. The inhibition is 5.9% (inactive) in assay [1], -71.6% (inactive) in assay [3], -1.4% (inactive) in assay [7] and -26.2% (inactive) in assay [8]. In addition, the inhibition of aggregation in assay [2] was 22.4% (inactive). For the same compound, the nuclei count turned out to be 92.8% in assay [2] and 109% in assay [3]. Besides, the fluorescence slope in assay [4] was -0.393 (inactive). In addition, the NADPH fluorescence slope in assay [5] is -2.1e-05 (inactive). For the same compound, in assay [6], the slope is 0.005 (inactive).
For the compound `CN(C)CCCOC(=O)CCc1ccccc1`, in assay [1], the cell count was 317. Besides, the inhibition in assay [1] was -11.5% (inactive); in assay [3], -26.3% (inactive); in assay [7], -0.368% (inactive); in assay [8], 5.94% (inactive). Further, the inhibition of aggregation in assay [2] was 4.5% (inactive). The nuclei count is 95.6% in assay [2] and 111% in assay [3]. In assay [4], the fluorescence slope is -0.312 (inactive). For the same compound, the NADPH fluorescence slope in assay [5] is -3.9e-05 (inactive). For the same compound, the slope in assay [6] was 0.00462 (inactive).
In the case of `O=C(O)CCC(=O)c1c[nH]c2ccccc12`, the cell count in assay [1] was found to be 458. Also, the inhibition in assay [1] was 0.5% (inactive); in assay [3], -43.2% (inactive); in assay [7], -16.3% (inactive); in assay [8], 8.52% (inactive). Also, the inhibition of aggregation in assay [2] was 20% (inactive). Moreover, the nuclei count in assay [2] worked out at 103%; in assay [3], 105%. Further, in assay [4], the fluorescence slope was -0.457 (inactive). The NADPH fluorescence slope in assay [5] is 9.9e-05 (inactive). In addition, the slope in assay [6] was 0.00973 (inactive).
`COc1cccc(NC(=O)N2CCN(C(=O)C(Cc3ccc(OC)c(OC)c3)NC(C)=O)CC2)c1` (centres undefined): the cell count in assay [1] stood at 364. The inhibition in assay [1] is -0.5% (inactive); in assay [3] it was -47.6% (inactive); in assay [7], 12.1% (inactive); in assay [8] it was 22.8% (inactive). In addition, in assay [2], the inhibition of aggregation was -4% (inactive). Besides, the nuclei count stood at 107% in assay [2] and 99.9% in assay [3]. Further, in assay [4], the fluorescence slope was -0.355 (inactive). For the same compound, the NADPH fluorescence slope in assay [5] is -3.6e-05 (inactive). Also, in assay [6], the slope is 0.00701 (inactive).
Regarding `CC(Oc1ccccc1)C(=O)NC1CC(C)(C)NC(C)(C)C1` (centres undefined), the cell count in assay [1] stood at 386. Also, the inhibition in assay [1] was 0.2% (inactive); in assay [3], 13.8% (inactive); in assay [7] it was 17.4% (inactive); in assay [8], 26.2% (inactive). For the same compound, the inhibition of aggregation in assay [2] was 4.3% (inactive). The nuclei count in assay [2] is 89.9%; in assay [3], 102%. The fluorescence slope in assay [4] is -0.261 (inactive). Further, the NADPH fluorescence slope in assay [5] is -3.5e-05 (inactive). In assay [6], the slope was 0.00587 (inactive).
As to `CCOC(=O)C(C(=O)OCC)C(C)C#CCN1CCCCC1` (centres undefined), in assay [1], the cell count came to 325. Moreover, the inhibition was -1.3% (inactive) in assay [1], -79.7% (inactive) in assay [3], 16.5% (inactive) in assay [7] and 26.6% (inactive) in assay [8]. The inhibition of aggregation in assay [2] was -11.4% (inactive). Also, the nuclei count amounted to 99.7% in assay [2] and 113% in assay [3]. In assay [4], the fluorescence slope was -0.322 (inactive). Moreover, the NADPH fluorescence slope in assay [5] is -5.7e-05 (inactive). Moreover, the slope in assay [6] was 0.00551 (inactive).
For `CC(C)(C)Cc1nc(-c2ccccn2)no1`, in assay [1], the cell count was 379. Further, the inhibition in assay [1] was 0.8% (inactive); in assay [3] it was -71.1% (inactive); in assay [7], -5.86% (inactive); in assay [8], -18.2% (inactive). For the same compound, the inhibition of aggregation in assay [2] was -13.5% (inactive). The nuclei count in assay [2] turned out to be 109%; in assay [3] it was 115%. For the same compound, the fluorescence slope in assay [4] is -0.44 (inactive). Also, the NADPH fluorescence slope in assay [5] is -2.3e-05 (inactive). Also, in assay [6], the slope is 0.00439 (inactive).
With `Cc1ccc(C(C(=O)NC2CCCCC2)N(C(=O)c2csnn2)C2CCCC2)o1` (centres undefined), the cell count in assay [1] is 514. The inhibition in assay [1] was -8.3% (inactive); in assay [3], -68.9% (inactive); in assay [7], 14.4% (inactive); in assay [8], 47.6% (inactive). The inhibition of aggregation in assay [2] was -9.5% (inactive). Moreover, the nuclei count in assay [2] worked out at 103%; in assay [3] it was 112%. The fluorescence slope in assay [4] is -0.547 (inactive). Moreover, the NADPH fluorescence slope in assay [5] is 1.5e-05 (inactive). The slope in assay [6] is 0.00533 (inactive).
`S=c1[nH]nc(-c2ccco2)n1-c1cccc2ccccc12`: the cell count in assay [1] is 390. Moreover, the inhibition in assay [1] was 1.5% (inactive); in assay [3], -181% (inactive); in assay [7], -23.7% (inactive); in assay [8], -8.5% (inactive). In assay [2], the inhibition of aggregation is -1.8% (inactive). The nuclei count in assay [2] was found to be 111%; in assay [3], 104%. Moreover, the fluorescence slope in assay [4] was -0.526 (inactive). Also, in assay [5], the NADPH fluorescence slope is 3.2e-05 (inactive). The slope in assay [6] was 0.00555 (inactive).
For `Cc1ccc(-n2nnnc2SCC(=O)c2cc(C)n(CC3CCCO3)c2C)cc1` (centres undefined), in assay [1], the cell count came out at 452. Also, the inhibition in assay [1] was 6.3% (inactive); in assay [3], -52.2% (inactive); in assay [7], 15.1% (inactive); in assay [8] it was -0.555% (inactive). Moreover, the inhibition of aggregation in assay [2] is -11.9% (inactive). The nuclei count was found to be 102% in assay [2] and 121% in assay [3]. For the same compound, the fluorescence slope in assay [4] was -0.437 (inactive). Also, in assay [5], the NADPH fluorescence slope was 3.2e-05 (inactive). Besides, the slope in assay [6] was 0.00567 (inactive).
For the compound `COc1ccc(C2/C(=C(/O)c3ccccc3)C(=O)C(=O)N2C)cc1` (centres undefined), in assay [1], the cell count was found to be 424. Besides, the inhibition in assay [1] is -0.5% (inactive); in assay [3], -25.9% (inactive); in assay [7] it was 14.9% (inactive); in assay [8] it was 37.5% (inactive). In addition, the inhibition of aggregation in assay [2] was 7.8% (inactive). Further, the results for the nuclei count in assay [2] and in assay [3] were 106% and 110%, respectively. Further, the fluorescence slope in assay [4] is -0.369 (inactive). In assay [5], the NADPH fluorescence slope is 4.1e-06 (inactive). For the same compound, in assay [6], the slope was 0.00577 (inactive).
On to `CN1C(=O)C(CC(=O)N2CCN(C(c3ccccc3)c3ccccc3)CC2)N(C)C1=O` (centres undefined), for which the cell count in assay [1] was 281. Further, the inhibition in assay [1] was -2.3% (inactive); in assay [3] it was 20.6% (inactive); in assay [7], 1.7% (inactive); in assay [8], 22.8% (inactive). The inhibition of aggregation in assay [2] is 9.8% (inactive). The nuclei count in assay [2] is 97.2%; in assay [3], 118%. In assay [4], the fluorescence slope is -0.288 (inactive). Further, the NADPH fluorescence slope in assay [5] was 5.9e-06 (inactive). For the same compound, in assay [6], the slope is 0.00745 (inactive).
